High-throughput results as filed in PubChem.
KB-V1 cytotox = qHTS assay for MDR1-selective chemotherapeutics: Primary screen using the drug-selected MDR subline cells KB-V1. 3.4% of 400,000 active. KB-V1 MDR cells viability, CellTiter-Glo, 72 h. Potency, µM (series often up to 46.1 µM), usual class: cytotoxic; also: potency is read from the fitted curve at half-maximal effect; % is scaled to controls: 0 for no effect and ±100 for the full control effect; nearly all actives have a fitted effect of over 60% in size
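qHTS viability screen in drug-selected KB-V1 MDR cells: 72 h compound treatment at 37 degrees C, ATP luminescence end point.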
KB-3-1 tox = qHTS assay for MDR1-selective chemotherapeutics: Primary screen using the parental adenocarcinoma cell KB-3-1 | 1.4% of 400,000 active | Potency, µM (highest dose often 46.1 µM), usual class: cytotoxic | KB-3-1 viability, CellTiter-Glo ATP luminescence, 72 h | AID 1347075, 2019; also: potency is read from the fitted curve at half-maximal effect; % is scaled to controls: 0 for no effect and ±100 for the full control effect; nearly all actives have a fitted effect of over 60% in size
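Multi-concentration cytotoxicity screen in KB-3-1 cells grown in DMEM lacking phenol red with 10% FBS. After 72 h at 37 °C with compound, ATP-dependent luminescence was recorded.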
SW480 rereplic = A quantitative high throughput screen for small molecules that induce DNA re-replication in SW480 colon adenocarcinoma cells; AID 624297, 2012; 1.8% of 340,000 active; SW480 DNA re-replication, Hoechst DNA content imaging, 48 h; Potency, µM (series often up to 46.1 µM), inactives show at the highest dose re-replication activation, hits mostly activators; also: potency is read from the fitted curve at half-maximal effect; % of control where 0% means no effect; nearly all actives have a fitted effect of over 55% in size
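First, 250 cells per well were seeded. Next, compound or vehicle (23 nL) was pinned in, plates sat 48 hr at 37 C. Finally Hoechst was added for 40 min before fluorescence scanning.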
MCF10A rerep = A quantitative high throughput screen for small molecules that induce DNA re-replication in MCF 10a normal breast cells; MCF 10A DNA re-replication, Hoechst nuclear intensity, 48 h; Potency, µM (highest dose often 46.1 µM), inactives show at the top dose activity, positive = re-replication, actives largely listed as activators; 2.9% of 350,000 active; AID 624296, 2012; also: potency is read from the fitted curve at half-maximal effect; % of control where 0% means no effect; nearly all actives have a fitted effect of over 50% in size
D3 antag = qHTS of D3 Dopamine Receptor Antagonist: qHTS. 2.5% of 360,000 active. D(3) dopamine receptor (Homo sapiens), P35462. D3R cells, DiscoveRx beta-arrestin luminescence, antagonist mode; active compounds read low. max response, negative = inhibition, %; in the data active = max response below about -50%; inconclusive = no clear call, values can overlap the other calls; also: % is scaled to controls: 0 for no effect and ±100 for the full control effect
Target sequence (P35462 whole entry, looked up): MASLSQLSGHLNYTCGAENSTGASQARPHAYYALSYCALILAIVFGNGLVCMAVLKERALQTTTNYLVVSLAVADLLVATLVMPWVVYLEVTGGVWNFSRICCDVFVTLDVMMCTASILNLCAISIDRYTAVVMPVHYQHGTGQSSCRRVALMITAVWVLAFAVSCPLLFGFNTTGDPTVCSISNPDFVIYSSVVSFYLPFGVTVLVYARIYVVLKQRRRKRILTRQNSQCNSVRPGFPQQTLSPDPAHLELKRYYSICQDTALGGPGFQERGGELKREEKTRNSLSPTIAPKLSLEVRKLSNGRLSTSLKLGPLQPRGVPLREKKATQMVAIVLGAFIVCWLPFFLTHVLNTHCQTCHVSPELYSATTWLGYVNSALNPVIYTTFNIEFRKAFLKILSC
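Cells expressing the human receptor were seeded at 1500 cells/well, incubated overnight at 37 degrees C in 5% CO2, then exposed to library compounds with dopamine controls for 90 minutes at 37 degrees C before luminescent detection.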
DRD3 agonist = qHTS of D3 Dopamine Receptor Agonist: qHTS. D(3) dopamine receptor (Homo sapiens), P35462. D3R DiscoveRx beta-arrestin cells, luminescence, 90 min. max activation, %. 0.58% of 410,000 active; in the data active = max activation above about 30%; also: 0% is about no effect
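Cells at 1500/well, incubated overnight, then treated with pinned compounds (dopamine as control) for 90 min at 37 degrees C. DiscoveRx reagent added for 30 - 60 minutes at room temperature; luminescence read.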
* marks the source's active call; other numbers are inactive results; i = inactive; ? = inconclusive; nt = no result shown; [ ] = another dose, or the depositor's remark. The list is not random: actives were taken first. Their share in the collection is about 8.9%. Unless noted, calls follow the shape of the dose curve; as a rule, active = well fitted curve in the direction sought with a large enough effect; inconclusive = small, poorly fitted or top-dose-only effect, or another doubt; inactive = no such curve, though single readings can be large; an effect the other way counts as inactive or inconclusive.

SMILES	KB-V1 cytotox	KB-3-1 tox	SW480 rereplic	MCF10A rerep	D3 antag	DRD3 agonist
CN(C)c1ncnc2c1ccn2C1OC(CO)C(O)C1O (configuration not stated)	?	0.82µM*	15µM*	2.3µM*	-23	-2
Cc1ccc(C)c(C(=O)c2ccccc2NC(=O)c2ccccn2)c1	?	?	?	7.3µM*	3	-8
CC(C)NC(=O)N1CC(c2ccccc2)C(c2ccc(Cl)cc2)=N1 (configuration not stated)	?	i	9%	-3%	-19	-9
Cc1cc(Cl)cc(Br)c1OCCCCn1cncn1	i	?	3%	4%	-4	3
COc1ccc(NC(=O)CCC(=O)c2cccs2)cc1Cl	i	i	10%	1%	0	-6
COc1ccc(C(=O)Nc2ccc(S(=O)(=O)N3CCN(C)CC3)cc2)cc1[N+](=O)[O-]	i	i	-48%	?	-18	3
CCN(CC)c1ccc(S(=O)(=O)N2CCCCC2)cc1NC(=O)CSCc1c(C)noc1C	i	23µM*	1%	29%	-2	-1
CS(=O)(=O)N(CC(=O)NCCSC1CCCCC1)c1ccc2c(c1)OCO2	18µM*	i	11%	8%	-11	2
O=C(Nc1ccc(Cl)cn1)c1cccc(S(=O)(=O)N2CCCCCC2)c1	?	?	nt	nt	0	1
Cc1ccc(Cn2c(C)c3cnn(CC(=O)N4CCN(c5ccc(F)cc5)CC4)c(=O)c3c2C)cc1	?	?	nt	nt	nt	-1
Cc1nnc(SCC(=O)Nc2sc3c(c2C#N)CCCC3)[nH]c1=O	i	i	-2%	-2%	-54*	-9
O=C(CCNC(=O)Cn1ccc2ccccc2c1=O)NCCCN1CCN(c2ccc(F)cc2)CC1	i	i	-4%[9.22 µM]	-3%	?	-16
O[Si](CCCN1CCCCC1)(c1ccc(F)cc1)C1CCCCC1 (configuration not stated)	?	i	2%	-11%	-110*	-87
CCN(CC)S(=O)(=O)c1cccc(NC(=O)COc2ncnc3sccc23)c1	i	i	9%	2%	-63*	-2
CSc1nc(C)cc(Nc2cccc(C(=O)O)c2)n1	i	i	nt	nt	nt	5
CC(C)CCOc1ccc(C2=NNC(=O)CC2)cc1	1.8µM*	?	13%	1%	1	0
CCOC(=O)C1CCCN(CC(=O)Nc2c(C(=O)OC)[nH]c3ccccc23)C1 (configuration not stated)	?	i	15%	12%	-14	-7
COc1ccc(-n2c(N)c(C(=O)NCc3ccco3)c3nc4ccccc4nc32)cc1OC	i	i	18µM*	16µM*	1	0
CCOc1ccccc1NC(=O)c1nnn(CC(=O)Nc2ccc3c(c2)OCO3)c1N	?	?	-21%	6%	12	5
Cc1ccc(-c2n[nH]c(=O)c3ccccc23)cc1S(=O)(=O)Nc1ccccc1	21µM*	?	1%	?	24	1
CC(C)Cc1nnc(NC(=O)c2cc3c(s2)CCC3)s1	i	i	23µM*	23µM*	27	6
COc1ccc(C2NC(=O)N(C)C3=C2C(=O)N(c2ccc(C)cc2)C3)cc1 (configuration not stated)	i	i	nt	nt	nt	4
Cc1ccccc1NC(=O)CSc1nc2c(c(=O)n(C)c(=O)n2C)n1Cc1ccccc1F	i	i	nt	nt	nt	9
COc1ccc(N2CCN(C(=O)COC(=O)[C@@H](NC(=O)OCc3ccccc3)C(C)C)CC2)cc1	6.5µM*	i	-1%	4%	31	10
COc1ccc(NC(=O)C(=O)NCCN2CCN(C(=O)c3ccc(C)cc3)CC2)cc1	?	i	3%	0%	-70*	-17
SMILES	KB-V1 cytotox	KB-3-1 tox	SW480 rereplic	MCF10A rerep	D3 antag	DRD3 agonist
CC1CCCN(c2nc3ccsc3c(=O)s2)C1 (configuration not stated)	16µM*	?	18%	18µM*	13	-3
COc1ccc(C(CC(=O)O)NC(=O)Nc2ccccc2)cc1OC (configuration not stated)	i	i	-2%	-5%	-2	-4
CC1C(=O)N2CCCc3cc(NC(=O)C(=O)NCCCc4ccccc4)cc1c32 (configuration not stated)	?	?	-3%	20%	-5	-10
COC(=O)c1cc(NC(=O)Nc2ccc3snnc3c2)cc(C(=O)OC)c1	i	i	nt	nt	nt	0
Cc1c(-c2n[nH]c(=S)n2-c2ccc(C(F)(F)F)cc2)nnn1-c1ccccc1	23µM*	i	1%	13%	-11	-3
COc1ccc(C2CC(=O)N(Cc3ccc(F)cc3)c3ccccc3S2)cc1OC (configuration not stated)	16µM*	?	nt	nt	nt	1
COc1cc(/C=C/C(=O)OCC(=O)NNC(=O)c2cc(Cl)ccc2OC)ccc1O	i	i	-14%	-1%	-6	-3
O=c1cc(COc2ccc(Cl)cc2Cl)nc2scc(-c3ccccc3)n12	i	i	nt	nt	nt	-1
N#C/C(=C\C=C\c1ccccc1[N+](=O)[O-])C(=O)NC1CCCCC1	?	i	?	9.2µM*	-1	-7
Cc1ccc(S(=O)(=O)N/N=C2/CC(c3ccccc3)Oc3ccccc32)cc1[N+](=O)[O-] (configuration not stated)	i	i	17%	?	-83*	-4
NC1=NC(=O)/C(=C\c2cc([N+](=O)[O-])ccc2Cl)S1	i	i	0.46µM*	-1%	?	-7
CC(C)C(NS(=O)(=O)c1ccc2c(c1)oc(=O)n2C)C(=O)NCc1ccccc1 (configuration not stated)	i	i	nt	nt	nt	3
COc1cccc(N2CCN(CC(=O)Nc3ccccc3C(=O)NCc3ccccc3)CC2)c1	?	i	5%	17%	13	16
O=C1c2ccccc2[C@@H]2C[C@@H](O)[C@H](Nc3cccc4ccccc34)CCN12	i	i	18µM*	?	-56*	-53
O=C(CCn1c(=O)sc2ccccc21)NCCC1=CCCCC1	i	i	-7%	0%	-108*	-30
Cc1ccc(/C=N/NC(=O)c2cc(-c3cccnc3)nc3ccccc23)cc1	2.9µM*	2.9µM*	2.6µM*	23µM*	-19	-3
Cc1ccc(NC(=O)CSc2nc3n[nH]c(C)c3c(=N)n2-c2ccccc2C)cc1C	i	i	nt	nt	nt	5
CC1=C(C(N)=O)C(c2ccc(F)cc2)n2nc(-c3ccc(N(C)C)cc3)nc2N1 (configuration not stated)	i	i	nt	nt	nt	6
